{"source": "PubChem BioAssay (NCATS)", "note": "Results filed as inconclusive are left out. Entries that show only a call come without a potency. Calls of active or inactive are those of the source. The call rests on the fitted dose curve; in most records, active means well fitted inhibition curve with a large enough effect; inconclusive means small, poorly fitted or top-dose-only effect; inactive means no such curve, though single readings can be large or run the other way. Potency means the concentration at half of the fitted maximal effect."}
{"molecular_target": "Nuclear receptor ROR-gamma (Homo sapiens) (UniProt P51449)", "sequence (P51449 whole entry, looked up)": "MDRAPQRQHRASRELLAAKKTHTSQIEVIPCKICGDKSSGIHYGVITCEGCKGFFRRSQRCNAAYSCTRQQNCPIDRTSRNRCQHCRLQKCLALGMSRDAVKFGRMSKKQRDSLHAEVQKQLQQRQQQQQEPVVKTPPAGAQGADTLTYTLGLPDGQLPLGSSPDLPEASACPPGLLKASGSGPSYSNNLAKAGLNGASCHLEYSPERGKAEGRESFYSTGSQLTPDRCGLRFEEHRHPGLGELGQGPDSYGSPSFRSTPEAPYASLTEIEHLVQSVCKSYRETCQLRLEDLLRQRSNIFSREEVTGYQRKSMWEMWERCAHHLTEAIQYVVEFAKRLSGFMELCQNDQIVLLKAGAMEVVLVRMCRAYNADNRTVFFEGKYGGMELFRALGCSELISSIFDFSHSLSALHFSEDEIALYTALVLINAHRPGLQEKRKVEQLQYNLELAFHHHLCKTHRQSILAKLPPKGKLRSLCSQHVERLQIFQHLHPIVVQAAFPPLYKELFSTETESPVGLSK", "assay": "qHTS assay for small molecule antagonists of the retinoid-related orphan receptor gamma (ROR-gamma) signaling pathway (AID 651802); further: nearly all actives have a fitted effect of over 60% in size", "conditions": "ROR-gamma antagonist cell reporter assay; series mostly up to 92.2 µM", "excerpt": "National Center for Advancing Translational Sciences [NCATS]\nNIH Chemical Genomics Center [NCGC]\nNational Institutes of Environmental Health Sciences [NIEHS]\nNational Toxicology Program [NTP]\nNuclear steroid hormone receptors are involved in many biological processes including inflammatory responses, cell proliferation, and apoptosis. Environmental factors or compounds disrupting these nuclear receptor pathways and gene expression may promote susceptibility to immunotoxicants and autoimmune diseases. One important group of these expression factors are the retinoid-related orphan receptors. To assess compounds that may interfere with the retinoid-related orphan receptor gamma (ROR-gamma) transcription factor, a cell-based luciferase assay was used.\nThe CHO cell-based assay utilizes a TET-inducible ROR expression factor and ROR response element-LUC reporter gene. Reporter activity was induced using doxycycline and measured after 16hr incubation. Luminescence was read using Viewlux (PerkinElmer), where a decrease in reporter activity would show a decrease in luminescence.\n1,000 cells in 4 uL/well were dispensed into white wall/solid bottom 1536-well plates using a Multidrop Combi (Thermo Scientific) dispenser. Following transfer of 23 nL compound or DMSO vehicle by a pin tool, the plates were treated with 1 ul doxycycline to induce reporter gene activity. After 16hr incubation at 37C and 5% CO2, 5uL one-glo (promega) was added to each plate and following 30 min incubation at room temperature, luminescence was quantified on a ViewLux (PerkinElmer) plate reader."}
{"smiles": "O=C(N[C@H](CO)[C@H](O)c1ccc([N+](=O)[O-])cc1)C(Cl)Cl", "Potency": "inactive"}
{"smiles": "O=C(O)c1cc(=O)[nH]c(=O)[nH]1", "Potency": "inactive"}
{"smiles": "Cc1ccnc2c1NC(=O)c1cccnc1N2C1CC1", "Potency": "inactive"}
{"smiles": "CCc1cc(C(N)=S)ccn1", "Potency": "inactive"}
{"smiles": "C[C@]12C=CC(=O)C=C1CC[C@@H]1[C@@H]2C(=O)C[C@@]2(C)[C@H]1CC[C@]2(O)C(=O)CO", "Potency": "inactive"}
{"smiles": "CC[C@H](C)C(=O)O[C@H]1C[C@@H](C)C=C2C=C[C@H](C)[C@H](CC[C@@H]3C[C@@H](O)CC(=O)O3)[C@H]21", "Potency": "4.73 µM (active)"}
{"smiles": "Cc1nnc(NS(=O)(=O)c2ccc(N)cc2)s1", "Potency": "inactive"}
{"smiles": "CC1=NN(c2ccccc2)C(=O)C1", "Potency": "inactive"}
{"smiles": "CN(C)c1ccc(C(=C2C=CC(=[N+](C)C)C=C2)c2ccc(N(C)C)cc2)cc1", "Potency": "2.37 µM (active)"}
{"smiles": "Cc1cc(NS(=O)(=O)c2ccc(N)cc2)no1", "Potency": "inactive"}
{"smiles": "NC(N)=NC(N)=NCCc1ccccc1", "Potency": "16.8 µM (active)"}
{"smiles": "Cc1ncc([N+](=O)[O-])n1CCO", "Potency": "inactive"}
{"smiles": "COc1ccc2cc3[n+](cc2c1OC)CCc1cc2c(cc1-3)OCO2", "Potency": "inactive"}
{"smiles": "NNC(=O)c1ccncc1", "Potency": "inactive"}
